Laboratory results taken from PubChem BioAssay (NCI).
The panel holds about 83,000 compounds, 20% with a hit somewhere; the sample as a whole holds those more often.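 Testing used 96-well plates and a 48-hour single-concentration exposure. Example: -40 means 40% of the starting cells died.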 Unmarked numbers belong to inactive results. Calls of active or inactive are those of the source. How the source made its calls: active means growth percent below 10; inactive means the rest.

Tests used:
Assay in all cases: NCI-60 one-dose screen, 48 h (100 = growth as untreated, 0 = no growth, -100 = all killed)
Conditions in all cases: 10 µM unless noted
[1] = tested on: HCT-15 colon
[2] = tested on: HT29 colon
[3] = tested on: SNB-75 CNS
[4] = tested on: SNB-19 CNS
[5] = tested on: U251 CNS
[6] = tested on: PC-3 prostate
[7] = tested on: SK-MEL-5 melanoma
[8] = tested on: UACC-62 melanoma
[9] = tested on: LOX IMVI melanoma
[10] = tested on: SK-MEL-28 melanoma
[11] = tested on: SK-MEL-2 melanoma
[12] = tested on: EKVX NSCLC
[13] = tested on: SN12C renal
[14] = tested on: UO-31 renal
[15] = tested on: TK-10 renal
[16] = tested on: ACHN renal
[17] = tested on: CAKI-1 renal
[18] = tested on: A498 renal
[19] = tested on: CCRF-CEM leukemia
[20] = tested on: MOLT-4 leukemia

| SMILES | growth [1] | growth [2] | growth [3] | growth [4] | growth [5] | growth [6] [%] | growth [7] | growth [8] | growth [9] | growth [10] | growth [11] | growth [12] | growth [13] | growth [14] | growth [15] | growth [16] | growth [17] | growth [18] | growth [19] | growth [20] |
| --- | --- | --- | --- | --- | --- | --- | --- | --- | --- | --- | --- | --- | --- | --- | --- | --- | --- | --- | --- | --- |
| C[C@@H]1NC(=O)[C@H](Cc2ccccc2)N(Cc2cccnc2)C1=O | 103% | 102% | 85.1% | 96.1% | 91.1% | 94.1 | 101% | 92.7% | 98.5% | 112% | 96.7% | 109% | 93.6% | 89% | 95% | 97.3% | 90.2% | 63.5% | 109% | – |
| COc1ccc(C2[C@@H](Cl)C(=O)N2c2cc(OC)c(OC)c(OC)c2)cc1Cl (stereo partly drawn) | 11% | -3.88% (active) | 75.7% | 32.1% | 5.8% (active) | 25.1 | -23.8% (active) | 36.3% | 20.9% | 69.6% | 15% | 35.4% | 29.1% | 45.3% | 63.9% | 33.6% | 26.5% | -6% (active) | 9.36% (active) | – |
| COc1ccc(OC)c(Nc2nnc(-c3cc(OC)c(OC)c(OC)c3)o2)c1 | 99% | 86.8% | 101% | 96.7% | 105% | 98.6 | 93.9% | 87.8% | 97.9% | 102% | 99.7% | 99.8% | 89.5% | 89.6% | 103% | 105% | 100% | 89.9% | 121% | – |
| Cc1ccc(S(=O)(=O)c2nc(-c3ccccc3)oc2SCC(N)=O)cc1 | 95.3% | 85.7% | 90.4% | 99.5% | 105% | 85.6 | 94.9% | 105% | 96% | 108% | 94.3% | 95.8% | 106% | 85.5% | 85.7% | 99.5% | 87.3% | 80.3% | 102% | – |
| Nc1[nH]nc2nc(-c3ccccc3)n3c4ccccc4nc3c12 | 101% | 104% | 87.7% | 106% | 102% | 95.2 | 92.8% | 88.7% | 99.7% | 117% | 98.8% | 78% | 104% | 83.2% | 110% | 89% | 83.1% | 89.2% | 102% | – |
| O=S(=O)(Nc1ccc2ccccc2c1)c1ccc(-c2cnc(C3CC3)o2)cc1 | 31.5% | 14.8% | -1.76% (active) | 35.8% | 23.6% | 23.4 | 28.2% | 32.1% | 56.9% | 64.9% | 40.2% | 41.9% | 44.9% | 42.5% | 61.9% | 36.2% | 28.9% | 3.93% (active) | 10.7% | 20.2% |
| COc1ccc(-c2cc(-c3cccnc3)nc3sc4c(N)c(C(C)=O)c(-c5ccccc5)nc4c23)cc1OC | 73.6% | 52.5% | 63.5% | 86% | 55.6% | 54.9 | 39.4% | 75.5% | 75.5% | 70% | 89.1% | 87.4% | 80.3% | 51.8% | 77.6% | 81.1% | 61.8% | 71.7% | 70.5% | 72.5% |
| Cc1ncc(C(=O)Nc2ccc(CN3CCN(C)CC3)c(C(F)(F)F)c2)cc1C#Cc1cnc(N)c2ccc(C#N)cc12 | -77.4% (active) | -6.14% (active) | -11.5% (active) | 52% | 19.9% | 11.7 | -79.7% (active) | -8.26% (active) | -90% (active) | -55.9% (active) | -6.37% (active) | 50.4% | 10.4% | -24.4% (active) | 4.43% (active) | -79.6% (active) | -72.6% (active) | -41% (active) | 3.7% (active) | – |
| C=CCN=c1sc(-c2ccc3ccccc3c2)cn1NC(=O)c1cc2ccc1CCc1ccc(cc1)CC2 | 49.5% | 30.1% | 53.3% | 66.8% | 53.9% | 37.8 | -10.1% (active) | 52.7% | 59.9% | 72.2% | 85.6% | 58.2% | 74.3% | 42.3% | 79.7% | 72.3% | 60.9% | 62.7% | 41.2% | – |
| CCOC(=O)c1nnn(Cc2cc(=O)oc3ccc(O)cc23)c1C | 103% | 103% | 93.4% | 96% | 105% | 95.2 | 104% | 95.9% | 99.9% | 107% | 111% | 105% | 96.2% | 91.8% | 101% | 105% | 96.7% | 101% | 82.9% | – |
| O=c1oc2c(cc1-c1ccccc1)c[n+]([O-])c1ccccc21 | 103% | 103% | 93% | 97.9% | 97.9% | 97 | 98.1% | 97.4% | 101% | 109% | 109% | 98.1% | 97.2% | 90.4% | 107% | 97.3% | 90.6% | 105% | 101% | – |
| Cc1cc(O)c(=O)cc2c1C[C@H]1CC(C)(C)/C=C/C[C@]3(C)Oc4cc(=O)c(O)cc(C)c4C[C@H]3C[C@H](O)[C@@]1(C)O2 | 17.3% | 7.77% (active) | 23.5% | 4.62% (active) | 2.67% (active) | 10.2 | -9.26% (active) | -56.5% (active) | 6.33% (active) | 5.5% (active) | -0.26% (active) | 1.96% (active) | 0.888% (active) | -3.55% (active) | 12.8% | 6.64% (active) | 0.0892% (active) | 12.3% | 9.98% (active) | 7.8% (active) |
| COc1cc(C=Nc2oc(-c3ccccc3)c(-c3ccccc3)c2C#N)cc(CN2CCCC2)c1O | 103% | 107% | 66.8% | 94.6% | 93.2% | 86.8 | 104% | 86.5% | 96.5% | 112% | 105% | 91.8% | 91.8% | 68% | 123% | 85.1% | 77.3% | 64.4% | 102% | 104% |
| O=CN1N=C(c2cccc(Nc3ccnc4cc(Cl)ccc34)c2)CC1c1ccc(Cl)cc1 (stereo not drawn) | 29.5% | -24.8% (active) | -17.4% (active) | 49% | 18.9% | 23.1 | 12.7% | 32.4% | 24.2% | 52.7% | 9.56% (active) | 49.1% | 34.1% | 22.7% | 45% | 45.5% | 18.8% | 11.4% | 12.2% | – |
| CC1=C(Cl)C(=O)c2cc(C)ccc2C1=O | 100% | 103% | 88.9% | 106% | 96.2% | 89.6 | 101% | 96% | 100% | 94.9% | 99.9% | 94.2% | 93.7% | 73.3% | 108% | 96.9% | 86.7% | 97.2% | 102% | – |
| Cc1[nH]n(-c2cccc(Cl)c2)c(=O)c1/C=C1\C=c2ccccc2=CC1=O | 49.9% | 13.5% | -5.52% (active) | 31.4% | -10.7% (active) | 33 | -82.5% (active) | 82.7% | -79.4% (active) | 51.1% | 38.1% | 51.3% | 23.6% | 66.6% | 17.2% | -36.1% (active) | 35% | 107% | 36.3% | – |
